Results filed as inconclusive are left out. Unmarked numbers belong to inactive results. Active and inactive are the calls of the source. Calls follow the shape of the dose curve; as a rule, active = well fitted cell-killing curve with a large enough effect; inconclusive = small, poorly fitted or top-dose-only effect, or effect the other way; inactive = no such curve, though single readings can be large or run the other way.
Assay: qHTS of pediatric cancer cell lines to identify multiple opportunities for drug repurposing: Confirmatory screen for NB1643 cells (AID 1347109); also: nearly all actives have a fitted effect of over 45% in size
Conditions: NB1643 neuroblastoma cell viability; series mostly up to 45.9 µM; activity change, negative = cytotoxic: at the top concentration
Description: Drug repurposing or repositioning has been offered as a strategy for drug development in oncology programs. This approach has special potential for childhood cancers and other rare or orphan diseases, where the expected return on new drug development has been a disincentive to pharmaceuticals.
In this project we exploit the poly-pharmacology of drugs to discover new indications via phenotypic screening of a panel of 19 well-characterized cell lines derived from solid tumors seen in children and adolescents. The goal is to identify approved drugs with previously unrecognized anticancer properties that has the potential to reveal new mechanisms and biological processes involved in carcinogenesis or drug resistance. We employed a titration-based paradigm (quantitative high-throughput screening or qHTS), where all compounds were tested at multiple concentrations for their effect on cell viability. Concentration-response curves (CRCs) were derived directly from the primary screen, and both potency and efficacy values were used to identify compounds with robust bioactivity profiles. We screened the NIH Chemical Genomics Center (NCGC) Pharmaceutical Collection (NPC) and Mechanism Interrogation Plate (MIPE) small molecule collections of approved and investigational compounds against these cell lines; and measured metabolically active cells after 48 hours of compound treatment as a proxy for cell viability.
Assay Submitter: Nathalia J. Martinez, National Center for Advancing Translational Sciences, National Institutes of Health, Rockville, MD, USA; email: natalia.martinez@nih.gov
[1] Shen, M et al. Quantitative high-throughput phenotypic screening of pediatric cancer cell lines identifies multiple opportunities for drug repurposing. Oncotarget 2017 Dec 19;9(4):4758-4772. PMID 29435139.
The cells were obtained from University of North Carolina (UNC), Pediatric Preclinical Testing Program (PPT), and Coriell Institute (CI).
qHTS cell viability assay:
Cells were assayed in growth media at a density of 500-1,000 cells/well. Five microliters of cells were dispensed into 1,536-well, white, solid-bottom, TC-treated plates (Greiner Bio One) using a multidrop dispenser and incubated at 37 degrees C, 5% CO2, under a humidified atmosphere for 5 hours. Twenty-three nanoliters of compounds and controls (neutral control DMSO or positive control bortezomib at final concentration of 2.3 µM) were subsequently transferred by Kalypsys pintool. For primary screens, the MIPE collection was tested at 11-point dilutions (final concentrations range from 0.78 nM to 46 µM) and the NPC collection at 8-point dilutions (final concentrations range from 0.59 nM to 46 µM). Compounds tested in follow-up screens were assayed at 11-point dilutions. Cells were incubated for 48 hours, followed by addition of 3 µL of CellTiter-Glo (Promega). After a 15 min incubation at room temperature, samples were analyzed for luminescence intensity using a ViewLux High-throughput CCD imager equipped with clear filters.
Potency is read from the fitted curve at half-maximal effect.

SMILES	activity change, negative = cytotoxic	Potency
Cc1ccccc1-n1c(Cn2cnc3c(N)ncnc32)nc2cccc(C)c2c1=O	-8.89%	
CC=C(C)C(=O)O[C@H]1C(C)=C2[C@@H]3OC(=O)[C@@](C)(O)[C@@]3(O)[C@@H](OC(=O)CCC)C[C@](C)(OC(C)=O)[C@@H]2[C@@H]1OC(=O)CCCCCCC	-0.415%	
CS(=O)(=O)c1ccc(C(=O)C2C(=O)CCCC2=O)c([N+](=O)[O-])c1	10.4% [at 95.5 µM]	
CCC(=O)OC1CCC2C3CCC4=CC(=O)CC[C@@]4(C)C3CC[C@]12C (some centres not stated)	-8.81%	
Cc1ccccc1-n1c(Cn2ncc3c(N)ncnc32)nc2cccc(C)c2c1=O		522 nM (active)
O=C1C(I)=CC(=C(c2cc(I)c(O)c(I)c2)c2ccccc2C(=O)O)C=C1I	-2.53%	
O=C(N[C@H]1CN2CCC1CC2)c1ccc(Cl)cc1		16500 nM (active)
C[C@@]12OC(=O)[C@]1([C@@H](O)[C@@H]1C=CCCC1)NC(=O)[C@H]2CCCl		1040 nM (active)
COc1cc2cc(c1Cl)N(C)C(=O)C[C@H](OC(=O)C(C)C)[C@]1(C)O[C@H]1[C@H](C)[C@@H]1C[C@@](O)(NC(=O)O1)[C@H](OC)C=CC=C(C)C2		65700 nM (active)
CC[C@@]1(O)C(=O)OCc2c1cc1n(c2=O)Cc2cc3ccccc3nc2-1		131 nM (active)
C[C@]12Cc3cn[nH]c3C[C@@H]1CC[C@@H]1[C@H]2CC[C@@]2(C)[C@H]1CC[C@]2(C)O	-18.2%	
CC[C@@H]1[C@@H](C)O[C@@](O)([C@@H](C)[C@H](O)[C@H](C)[C@H]2OC(=O)C=CC=C[C@@H](C)[C@@H]([C@@H](C)[C@@H](O)[C@H](C)[C@@]3(O)C[C@H](O[C@H]4C[C@H](O)[C@H](O)[C@H](C)O4)[C@H](CC)[C@@H](C)O3)OC(=O)C=CC=C[C@@H]2C)C[C@H]1O[C@H]1C[C@H](O)[C@H](O)[C@H](C)O1	10.4%	
O=C(Nc1ccncc1)C(=O)c1cn(Cc2ccc(Cl)cc2)c2ccccc12		465 nM (active)
C=CCON=C(C[C@H]1O[C@@H]2O[C@]3(C)CC[C@@H]4[C@H](C)CC[C@@H]([C@H]1C)[C@@]24OO3)[C@H]1O[C@@H]2O[C@]3(C)CC[C@H]4[C@H](C)CC[C@@H]([C@@H]1C)[C@@]24OO3		414 nM (active)
CC(C)N[C@@H]1CCn2c(=O)[nH]c3cccc(c32)[C@@H]1O	5.68%	
C[C@@H]1O[C@@H](O[C@@H]2C=C3CC[C@@H]4[C@@H](CC[C@]5(C)[C@H](c6ccc(=O)oc6)CC[C@@]45O)[C@@]3(C)CC2)[C@H](O)[C@H](O)[C@H]1O		82.7 nM (active)
CCCN1CCO[C@@H]2c3cc(O)ccc3OC[C@@H]21	-0.654%	
CC1=C(O)C(=O)C=C2C1=CC=C1[C@@]2(C)CC[C@@]2(C)[C@@H]3C[C@](C)(C(=O)O)CC[C@]3(C)CC[C@]12C		2080 nM (active)
Cc1[nH]nc2ccc(-c3cncc(OC[C@@H](N)Cc4c[nH]c5ccccc45)c3)cc12		737 nM (active)
CO[C@H]1CCC(O[C@H]2C[C@H]([C@]3(C)CC[C@]4(C[C@H](O)[C@@H](C)[C@@H]([C@@H](C)C=C(C)C(=O)[C@H](C)C[C@H](C)C(=O)O)O4)O3)O[C@]3(O[C@@H]([C@H]4O[C@@](O)(CO)[C@H](C)C[C@H]4C)C[C@H]3C)[C@H]2C)O[C@H]1C (some centres not stated)		2930 nM (active)
CC(=O)[O][Hg][c]1ccccc1		1470 nM (active)
C[C@H]1CCCC=CC2C[C@H](O)C[C@@H]2[C@H](O)C=CC(=O)O1 (some centres not stated)		131 nM (active)
CC(C)(C)C(O)C(Oc1ccc(Cl)cc1)n1cncn1 (configuration not stated)	-2.72% [at 95.5 µM]	
O=c1[nH]c2ccc(Cl)cc2c(N[C@@H]2CN3CCC2CC3)c1-c1nc2ccccc2[nH]1		1310 nM (active)
C[C@@H]1CC[C@@]2(OC1)O[C@H]1C[C@H]3[C@@H]4CC=C5C[C@@H](O[C@@H]6O[C@H](CO)[C@@H](O[C@@H]7O[C@@H](C)[C@H](O)[C@@H](O)[C@@H]7O)[C@H](O)[C@@H]6O[C@@H]6O[C@@H](C)[C@H](O)[C@@H](O)[C@@H]6O)CC[C@]5(C)[C@@H]4CC[C@]3(C)[C@@H]1[C@H]2C		4140 nM (active)
Cc1c(C(=O)Nc2cccc(C(F)(F)F)c2)cc(-c2ccccc2)n1CCCN1CCOCC1		42700 nM (active)
CC(C)(O)C=CC(=O)[C@](C)(O)[C@H]1[C@H](O)C[C@]2(C)[C@@H]3CC=C4[C@@H](C=C(O)C(=O)C4(C)C)[C@]3(C)C(=O)C[C@@]12C		117 nM (active)

Source: PubChem BioAssay (NCATS)
